This is an account of results in the supplement of paper PMC6555819.

This assay relates to VDR:RXRa (NR concentration 270 nM, RXRa partner concentration 90 nM). Put plainly: PBM binding z-score (relative to random genomic background probes); higher = stronger binding; sequences stand for … in GC…GCGATTGACAGCGTAGAATGAAGG
On the procedure: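 Protein-binding microarray (Agilent 4x180K custom design, double-stranded 60-nt probes: 5' GC cap, 34-nt variable region, 24-nt constant primer region; full probe sequence given). Purified or IVT nuclear receptor:RXRα heterodimers (3:1 NR:RXRα, mostly 270:90 nM) or homodimers were incubated for 1 h in PBS with 2% milk and no ligand, then detected with Alexa488 antibodies. Fluorescence from o1-orientation probes (~5 replicates averaged) was converted to z-scores against 500 random hg19 background probes. Variable regions are seed direct-repeat (DR0–DR5) sites, all their single-nucleotide variants and half-site ablations.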
With CGTCCAAGGTAAGAGAGGTCAGTGAATGCCGAGT, the PBM binding z-score turned out to be 4.

For the sequence ATCGAAAGGTCGACGAGTTGAGTATACACCGTTT, the PBM binding z-score was determined as 6.08.

In the case of CGGACTAGGTCACCAGGACAGTGAAGAGGTTGGA, the PBM binding z-score came out at 1.54.

For the sequence CTATGTAGGTTAAGGGGGTCATTTAGTTTGAAAG, the PBM binding z-score is 7.32.

In the case of CCTACTGGGCCAAAAATGTCATTGATGCCGATAA, the PBM binding z-score came out at 0.0323.

Sequence CAAACTAGGTCACGAAAGGTCAAAGCCGAATGAC showed a PBM binding z-score of 6.5.

CCTAGTTGGTCAAGGTCCCACACGCTATAGGTAC: the PBM binding z-score amounted to 0.398.

On to CCGAGTAGGTTACGAGGGGGCATCCAGTGCGAAT, for which the PBM binding z-score stood at 4.75.

As to CAGCCTAGTTCAGGGCCAGTATAGGAGGAACGTT, the PBM binding z-score is -0.0838.

In turn, TCGAGTAGGTTAGGGGGGCATTCAGGGATGAAGA registered a PBM binding z-score of 3.91.

In the case of TCGAGTAGGTTACGGGGGCATTGAGGGATGAAGA, the PBM binding z-score is 3.66.

As to CAAACTAGGTCACAGAGGGCAAAGTCCGTGCGTA, the PBM binding z-score stood at 7.09.

For CCTACTGGGCCAAAGGACATTGATTCCAATGCTC, the PBM binding z-score is -0.439.

As for ACTAGTTGTTCAGCTGAGGTCACACACAATTCGG, the PBM binding z-score worked out at 4.06.

CCTTACGGGTCACGGGGTTATAGCACGACGAGCG: the PBM binding z-score worked out at 5.75.

Take CCTAGTTGGCCAAGGTCACACACGCTATAGGTAC: the PBM binding z-score was found to be 4.02.

For TCTCGGAGGACACGAAAGGTGAGAGCTCGACATC, the PBM binding z-score was 0.263.

Turning to CAAACTAGGTCACGAAAGGTCAAATTCGAATGAC, the PBM binding z-score came to 6.93.

Sequence CAAACTAGGTCACCAGGACAGTGAAGAGGTTGGA gave a PBM binding z-score of 2.3.

For the sequence AATACAGGGTCACTGGGCCAGAGTAGGTACGAAT, the PBM binding z-score was 4.65.

CTTACTGGGCCAAAGGTCATTGATTCCAATGCTC came in with a PBM binding z-score of 4.77.

In the case of CCTACAGGGCCAAGGTCATTGATCAGTCAAAGCA, the PBM binding z-score stood at 3.39.

In turn, CTAGGTAGGTTAAGGGGGTCATTCAGTTTGAAAG came in with a PBM binding z-score of 7.24.

In the case of CGTCCAAGGTCCATGCTAGGTCAGTGAAAGCATT, the PBM binding z-score turned out to be 0.731.

Sequence CGAACTAGGTCAAAGGACAATGAAAGGCGACGTA displayed a PBM binding z-score of 1.73.

As to TCGAGTAGGTTATGGGGGCATTCAGGGATGAAGA, the PBM binding z-score worked out at 3.34.

For the sequence CGTCCAAGGTAAATGCTAGGTCAGTGAAAGCATT, the PBM binding z-score was 0.355.

Take ATCTCTAGGTAAAGGTCAGTGAAAGATCGATAGA: the PBM binding z-score turned out to be 2.89.

Turning to CGAACTAGGTCAAAGGACAGTGGAAGGCGACGTA, the PBM binding z-score was 1.21.

Sequence ATATGTAGGTTAGGGTCACTCAGAAAGTAGGGAA yielded a PBM binding z-score of 3.98.

ATATGTAGGTTACATCCGGGTCATTCTGGCTATG came in with a PBM binding z-score of 3.69.

With TTACCAAAGTGAAAGGTCGTTGATGCACGCCTTG, the PBM binding z-score came to 1.86.

For CTAACTAGGTCAAAGGACAGTGAAAGGCGACGTA, the PBM binding z-score is 1.3.

The sequence CTATGTAGGTTAAGGGGGTCTTTCAGTTTGAAAG came in with a PBM binding z-score of 3.93.

As for ATCGAAAGGTCGAAGGTGAGTACACCCACCCGAA, the PBM binding z-score was 3.97.

Consider CGAACTAGATCAAAGGACAGTGAAAGGCGACGTA, for which the PBM binding z-score is -0.333.

In turn, CTATGTACGTTAAGGGGGTCATTCAGTTTGAAAG came in with a PBM binding z-score of 6.72.

ACTTACGGGTCAACGAAGTTATAGCACGCGTATA: the PBM binding z-score stood at 4.19.

The sequence CCAAGTAGGTTACGAGGGGGCATTCAGTGCGAAT gave a PBM binding z-score of 5.54.

As for ATATGTAGGTTAGGGTCATGCAGAAAGTAGGGAA, the PBM binding z-score stood at 4.36.
